Measured values published in PubChem BioAssay AID1159580 (chemical genetic matrix, 2015).
About 2,000 (36%) of roughly 5,500 compounds were called active. Roughly 18% stayed inconclusive and do not appear here. Some of the results follow. Values without a mark were called inactive. No stated cut-off is given here; in the data, active means normalized growth mostly below about 0.91 (no sharp cut-off); inconclusive means no clear call, values can overlap the other calls; inactive means mostly above about 0.92.

Assay: chemical genetic growth profiling, strain panel (AID 1159580);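 further: tested at 20 µM; growth read once vehicle control cultures reached saturation at 30 °C; 1 = growth at the plate median or of vehicle wells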
Details: growth OD

`CCCCCCCCCCc1ccc(-c2ccccc2)cc1` showed a normalized growth (S. cerevisiae deletion strains, locus YAL013W, strain DEP1, stronger effect = lower value) of 0.982, a normalized growth (S. cerevisiae deletion strains, locus YBR229C, strain ROT2, stronger effect = lower value) of 1.01 and a normalized growth (S. cerevisiae deletion strains, locus YDL101C, strain DUN1, stronger effect = lower value) of 0.99. The normalized growth (S. cerevisiae deletion strains, locus YDR150W, strain NUM1, stronger effect = lower value) was 0.976, the normalized growth (S. cerevisiae deletion strains, locus YEL061C, strain CIN8, stronger effect = lower value) was 0.988 and the normalized growth (S. cerevisiae deletion strains, locus YGR078C, strain PAC10, stronger effect = lower value) was 0.988. It also gave a normalized growth (S. cerevisiae deletion strains, locus YHR030C, strain SLT2, stronger effect = lower value) of 0.769, a normalized growth (S. cerevisiae deletion strains, locus YHR087W, strain rtc3, stronger effect = lower value) of 1.09 and a normalized growth (S. cerevisiae deletion strains, locus YJL187C, strain SWE1, stronger effect = lower value) of 1.01. The normalized growth (S. cerevisiae deletion strains, locus YJR043C, strain POL32, stronger effect = lower value) was 0.992, the normalized growth (S. cerevisiae deletion strains, locus YJR075W, strain HOC1, stronger effect = lower value) was 0.989 and the normalized growth (S. cerevisiae deletion strains, locus YLR039C, strain RIC1, stronger effect = lower value) was 0.992. The normalized growth (S. cerevisiae deletion strains, locus YLR058C, strain SHM2 (second series), stronger effect = lower value) was 1.01, the normalized growth (S. cerevisiae deletion strains, locus YLR085C, strain ARP6, stronger effect = lower value) was 0.845 and the normalized growth (S. cerevisiae deletion strains, locus YLR262C, strain YPT6, stronger effect = lower value) was 0.941. The normalized growth (S. cerevisiae deletion strains, locus YML094W, strain GIM5, stronger effect = lower value) was 0.97, the normalized growth (S. cerevisiae deletion strains, locus YMR219W, strain ESC1, stronger effect = lower value) was 0.998 and the normalized growth (S. cerevisiae deletion strains, locus YMR263W, strain SAP30, stronger effect = lower value) was 0.999. It also gave a normalized growth (S. cerevisiae deletion strains, locus YMR307W, strain GAS1, stronger effect = lower value) of 0.669, a normalized growth (S. cerevisiae deletion strains, locus YNL153C, strain GIM3, stronger effect = lower value) of 1 and a normalized growth (S. cerevisiae deletion strains, locus YNL298W, strain CLA4 (second series), stronger effect = lower value) of 0.926. For the same molecule, the normalized growth (S. cerevisiae deletion strains, locus YNL322C, strain KRE1, stronger effect = lower value) was 0.974, the normalized growth (S. cerevisiae deletion strains, locus YNR030W, strain Alg12, stronger effect = lower value) was 0.958 and the normalized growth (S. cerevisiae deletion strains, locus YPL055C, strain LGE1, stronger effect = lower value) was 1.06. The normalized growth (S. cerevisiae deletion strains, locus YPL241C, strain CIN2, stronger effect = lower value) was 0.982, the normalized growth (S. cerevisiae deletion strains, locus YPR135W, strain CTF4, stronger effect = lower value) was 0.897 and the normalized growth (S. cerevisiae strains, strain wild type, stronger effect = lower value) was 0.902 (active).
